Data taken from PubChem BioAssay (NCI).
The panel holds about 83,000 compounds, 20% with a hit somewhere; the sample as a whole holds those more often.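 Compound tested at a single concentration for 48 hours in 96-well plates; a percent growth value below 10 was scored as active.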 Values without a mark were called inactive. Active and inactive are the calls of the source.

How the values were obtained:
Assay in all cases: NCI-60 one-dose screen, 48 h (100 = growth as untreated, 0 = no growth, -100 = all killed)
Settings in all cases: 10 µM unless noted
[1] = test system: SR leukemia
[2] = test system: RPMI-8226 leukemia
[3] = test system: OVCAR-8 ovarian
[4] = test system: OVCAR-5 ovarian
[5] = test system: OVCAR-4 ovarian
[6] = test system: SK-OV-3 ovarian
[7] = test system: IGROV1 ovarian
[8] = test system: OVCAR-3 ovarian
[9] = test system: HS 578T breast
[10] = test system: NCI/ADR-RES ovarian

| SMILES | growth [1] | growth [2] | growth [3] | growth [4] | growth [5] | growth [6] | growth [7] | growth [8] | growth [9] | growth [10] |
| --- | --- | --- | --- | --- | --- | --- | --- | --- | --- | --- |
| O=C(NNc1nc2cc(F)c(F)cc2n2c(CN3CC4CNCC4C3)ccc12)c1cnccn1 (stereo not given) | 12% | 20.4% | 13.8% | 42.7% | 22.8% | 13.3% | 14.5% | 35.9% | 72.7% | 56.7% |
| CCCCCc1ccc(S(=O)(=O)Nc2cc(-c3csc(NC(=O)CN4CCN(C)CC4)n3)ccc2OC)cc1 | -20.3% (active) | -27% (active) | 50.8% | 62.4% | 41.8% | 73.4% | 14.2% | -19.4% (active) | -30.3% (active) | 41.9% |
| O=C1[C@H]2Cc3c([nH]c4ccccc34)[C@@H](c3ccc(Cl)cc3)N2C(=O)CN1C1CCN(Cc2ccccc2)CC1 | 10.4% | 17% | 72.7% | 74.8% | 49.1% | 79.7% | 33.5% | 47.7% | 68.1% | 51.3% |
| Cn1ccnc1C(=O)/C=C/c1ccc(CNC(=O)c2c(F)c(F)c(F)c(F)c2F)cc1 | 12.8% | 9.9% (active) | 90.1% | 94.9% | 95.4% | 105% | 31.7% | 14.8% | 86.9% | 49.1% |
| C/C(=N\O)[C@H]1C[C@]23CC[C@]4(C)[C@H](CC[C@@H]5[C@@]6(C)CC/C(=N/O)C(C)(C)[C@@H]6CC[C@]54C)[C@H]2[C@H](C)C1(C)OC3 | 98.7% | 124% | 106% | 105% | 82.8% | 122% | 86.2% | 113% | 104% | 113% |
| CC(=O)c1ccc(Nc2nc(SCC(C)C)nc(-c3ccc(F)cc3)c2C#N)cc1 | 102% | 118% | 101% | 113% | 115% | 114% | 111% | 115% | 122% | 110% |
| Cn1cc(-c2nc(N)nnc2-c2c[nH]c3ccc(Br)cc23)c2cc(Br)ccc21 | 20.4% | 31.1% | 57.8% | 79.9% | 110% | 72.4% | 43.7% | 26.8% | 76.7% | 46.5% |
| O=C1CCCC2=C1C(c1c[nH]c3ccc(Br)cc13)Cc1cc(Br)ccc1N2 (stereo not given) | 33.3% | 25.1% | 55.3% | 66.2% | 101% | 44.7% | 24.1% | 27.2% | 20.2% | 21.4% |
| CN(C)C(=O)c1cc(-c2ccc3ncnc(NCc4ccccc4)c3c2)cnc1N | 89.3% | 50.5% | 97.3% | 62.9% | 80.7% | 110% | 34.2% | 85.1% | 81.8% | 104% |
| O=C(CN1CCN(c2cc(=O)n(-c3ccccc3)c3ccccc23)CC1)Nc1nc(-c2ccc(Cl)cc2)cs1 | 56.8% | 36.7% | 59.4% | 93.1% | 19.7% | 71.4% | 65.5% | 67.1% | 92.8% | 54.9% |
| CN(C)CCNC(=O)c1ccc(-c2nc3ccc4[nH]ncc4c3c3c2CCC3)cc1 | -1.05% (active) | -15.7% (active) | 9.58% (active) | 21.4% | 10.2% | 0.409% (active) | 1.06% (active) | 2.15% (active) | -25% (active) | 81.3% |
| COc1cc(-c2nn(C(C)(C)C)cc2-c2ccnc(NCCCNS(=O)(=O)c3ccc(F)cc3)n2)ccc1Cl | 48.8% | 75.1% | 89.2% | 82.3% | 54.2% | 104% | 61.6% | 90.7% | 81% | 79.9% |
| COc1cc(-c2nn(C(C)(C)C)cc2-c2ccnc(NCCCNS(=O)(=O)c3ccccc3)n2)ccc1Cl | 56% | 56.3% | 84.9% | 84.3% | 57.6% | 103% | 55.2% | 93.1% | 68.3% | 71% |
| CCCCCc1ccc(S(=O)(=O)Nc2cccc(-c3csc(NC(=O)CNCCN(C)C)n3)c2)cc1 | 22.2% | 30.3% | 95.7% | 110% | 70% | 109% | 87.9% | 87.7% | 90.9% | 73.1% |
| O=S(=O)(NCCCNc1nccc(-c2[nH]c(-c3ccccc3)nc2-c2ccc(Cl)c(O)c2)n1)c1ccc(Br)cc1 | 15.3% | 22.1% | 33.3% | 72.2% | 46.6% | 68.4% | 36.8% | 24.1% | 63.2% | 42.6% |
| C[C@@H](Nc1c(C#N)cnc2ccc(-c3cnc(Cl)c(NS(C)(=O)=O)c3)cc12)c1ccccc1 | -14.1% (active) | -34.9% (active) | 16.3% | 4.76% (active) | 0.536% (active) | -7.04% (active) | -30.4% (active) | 4.33% (active) | -15.9% (active) | 31.5% |
| O=C(NNc1nc2cc(F)c(F)cc2n2cccc12)c1cnccn1 | 15.3% | 30.5% | 16.6% | 41.2% | 20.3% | 30.5% | 19.5% | 35.6% | 75.5% | 2.66% (active) |
| CN1CCN(Cc2ccc(NC(=O)c3cncc(C#Cc4cnc5ccc(OCC(C)(C)O)nn45)c3)cc2C(F)(F)F)CC1 | -7.52% (active) | -27.6% (active) | 6.58% (active) | -3.05% (active) | -2.05% (active) | -13.3% (active) | -17.3% (active) | -56.5% (active) | -36.9% (active) | 33.9% |
| CCN(CC)c1ccc(NC2=C(Cl)C(=O)c3nc(C)ccc3C2=O)cc1 | 7.24% (active) | 2.6% (active) | -12.2% (active) | 108% | -97% (active) | 112% | -52.2% (active) | -29.6% (active) | 65.4% | 51.2% |
| CC(C)(C)c1ccc(C(=O)Nc2sc3c(c2C(N)=O)CCC(O)C3)cc1 (stereo not given) | 25.8% | 16.3% | 43.4% | 66.5% | 68.5% | 70.1% | 44.9% | 55.3% | 82.9% | 49.9% |
| COc1ccc(NC2=C(Cl)C(=O)c3nc(C)ccc3C2=O)cc1OC | 0.922% (active) | 47.3% | 92.6% | 105% | 71.4% | 91.8% | 19.6% | 13.2% | 119% | 94.7% |
| Cc1ccc2c(c1)Oc1nc(N)c(C#N)c(N)c1C2Sc1ccc(F)cc1 (stereo not given) | -15.6% (active) | -24.1% (active) | -99.4% (active) | -93.5% (active) | -99.3% (active) | -94.5% (active) | -91.3% (active) | -88.1% (active) | -38.1% (active) | -89.4% (active) |
| COc1ccc(S(=O)(=O)NCCCNc2nccc(-c3[nH]c(-c4ccccc4)nc3-c3ccc(Cl)c(O)c3)n2)cc1 | 61.9% | 49.8% | 67% | 104% | 101% | 112% | 93.6% | 71.8% | 112% | 103% |
| CCCCCc1ccc(S(=O)(=O)Nc2cc(-c3csc(NC(=O)CN4CCN(CCO)CC4)n3)ccc2OC)cc1 | -13.2% (active) | -16.9% (active) | 82.1% | 86.1% | 72.5% | 78% | 48.9% | 13.3% | 52.8% | 88.4% |
| C=CCn1c(SCC(=O)Nc2ccc(C(=O)/C=C/c3ccc(C)cc3)cc2)nnc1-c1c[nH]c2ccccc12 | 71.7% | 34.9% | 90.9% | 99.6% | 81.3% | 105% | 78.4% | 99.4% | 96.9% | 98.4% |
| CS(=O)(=O)Nc1cc(-c2ccc3ncc(C#N)c(NCc4ccccc4F)c3c2)cnc1Cl | 3.57% (active) | -22% (active) | 7.93% (active) | 16.8% | 12.6% | -13.7% (active) | -29.1% (active) | 3.41% (active) | -22% (active) | 25% |
